Source: PubChem BioAssay
A selection: hits, their analogues and other compounds. The true share with any hit is near 15%.
VP16 counter = inhibits Gal4-VP16 luciferase reporter, ROR gamma counter-screen. Drosophila S2 Gal4-VP16 UAS-luciferase, luminescence, 20 h. 310,000 tested, 3.5% active. Potency, µM (highest dose often 53.6 µM), usual class: inhibitors. AID 2546;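 further: Gal4-VP16 expression switched on by copper sulfate through the metallothionein promoter; nearly all actives have a fitted effect of over 50% in size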
RORgamma inh = ROR gamma (mouse) transcription inhibition; P51450; Drosophila S2 Gal4-RORgamma UAS-luciferase reporter, 20 h; Potency, µM (top dose mostly 53.6 µM), actives largely listed as inhibitors; 310,000 tested, 5.4% active; AID 2551; further: nearly all actives have a fitted effect of over 60% in size
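Compounds are pin-transferred onto Drosophila Schneider cells expressing a copper-inducible Gal4–ROR gamma transactivation domain fusion. After 1 hr, copper sulfate is added to 700 uM final; luciferase is read 20 hr later.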
ALOX12 inh = ALOX12 (human) lipoxygenase inhibition | purified 12hLO, xylenol orange hydroperoxide absorbance | Potency, µM (top dose mostly 108 µM), hits mostly inhibitors | 580,000 tested, 1.1% active | AID 1671190
Target sequence (P18054 whole entry, looked up): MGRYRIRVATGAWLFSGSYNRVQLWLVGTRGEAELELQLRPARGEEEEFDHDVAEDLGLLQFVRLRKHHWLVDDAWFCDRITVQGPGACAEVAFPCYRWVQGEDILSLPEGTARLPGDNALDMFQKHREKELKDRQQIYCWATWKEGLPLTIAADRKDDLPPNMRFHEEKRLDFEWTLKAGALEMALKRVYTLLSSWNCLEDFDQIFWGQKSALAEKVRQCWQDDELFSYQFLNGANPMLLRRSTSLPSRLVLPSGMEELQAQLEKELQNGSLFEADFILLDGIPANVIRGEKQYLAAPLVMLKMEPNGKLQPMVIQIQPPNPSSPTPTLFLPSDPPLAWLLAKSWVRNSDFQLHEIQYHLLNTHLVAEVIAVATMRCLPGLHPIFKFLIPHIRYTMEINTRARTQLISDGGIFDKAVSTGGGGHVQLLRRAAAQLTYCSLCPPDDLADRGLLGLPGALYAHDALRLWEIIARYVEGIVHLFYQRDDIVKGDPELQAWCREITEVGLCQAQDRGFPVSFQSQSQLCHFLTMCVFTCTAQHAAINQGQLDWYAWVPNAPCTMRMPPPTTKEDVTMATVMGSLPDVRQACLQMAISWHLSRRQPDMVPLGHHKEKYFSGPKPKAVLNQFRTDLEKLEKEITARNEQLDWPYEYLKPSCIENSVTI
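Hydroperoxide product was detected by ferrous iron/xylenol orange as the 573 to 405 nm absorbance ratio. Arachidonic acid at 40 uM (final) was turned over for 30 min at room temperature by 150 nM human 12hLO, pH 7.0 Hepes buffer, after 15 min compound preincubation.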
DT40 TDP1 CPT = DT40-hTDP1 cell growth loss with CPT; Potency, µM (highest dose often 46.2 µM), most hits filed as inhibitors; chicken DT40 Tdp1-/-;hTDP1 cells + 20 nM CPT, ATP luminescence, 48 h; 420,000 tested, 12% active; further: nearly all actives have a fitted effect of over 55% in size
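Chicken DT40 Tdp1-/- cells complemented with human TDP1, 400 cells/well, exposed to compounds plus 20 nM camptothecin for at least 48 h at 37 C; viability read as ATP content by CellTiter-Glo luminescence.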
ELG1 DNA repair = ELG1-dependent DNA repair inhibition. HEK293T ELG1-luciferase reporter, luminescence, 16 h; DNA damage induced by 5-fluorouridine. Potency, µM (highest dose often 46.1 µM), hits mostly inhibitors. 330,000 tested, 2.3% active. AID 504467; further: nearly all actives have a fitted effect of over 55% in size
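Quantitative HTS, concentration-response format. 2,000 cells/well co-treated with 5-fluorouridine and compound, 16 hr in 5% CO2 at 37 °C; ONE-Glo luminescence read after 30 min.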
DT40 TDP1 no CPT = qHTS for Inhibitors of human tyrosyl-DNA phosphodiesterase 1 (TDP1): qHTS in cells in absence of CPT. DT40 Tdp1-/- hTDP1 cells, no CPT, ATP luminescence, 48 h. Potency, µM (highest dose often 46.2 µM), most hits filed as inhibitors. 420,000 tested, 15% active; further: nearly all actives have a fitted effect of over 55% in size
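Chicken DT40 Tdp1-/- cells complemented with human TDP1, screened without camptothecin (DMSO vehicle only), 400 cells/well. Compounds pin-transferred, cells incubated at 37 °C for at least 48 hr. Growth read as ATP-dependent luminescence (CellTiter-Glo, 30 min at RT).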
Numbers stand for hits; – = inactive; ? = inconclusive; · = no result shown; ! = not active in a repeat; [ ] = another dose, or the depositor's remark. The call rests on the fitted dose curve; in most records, active means well fitted curve in the direction sought with a large enough effect; inconclusive means small, poorly fitted or top-dose-only effect, or another doubt; inactive means no such curve, though single readings can be large; an effect the other way counts as inactive or inconclusive.

SMILES | VP16 counter | RORgamma inh | ALOX12 inh | DT40 TDP1 CPT | ELG1 DNA repair | DT40 TDP1 no CPT
CCOC(=O)c1cccc(NC(=O)/C=C/c2ccc3c(c2)OCO3)c1 | ? | ? | – | ? | ? | 18µM
CC(C)(C)C(=O)NCCCNC(=O)C(C)(C)C | · | · | – | · | · | ·
COc1ccc(CNC(=O)C2CCN(S(=O)(=O)c3ccc4nc5c(c(C(=O)O)c4c3)CCCC5)CC2)cc1 | · | · | ? | – | · | –
Cc1cccc(N2CCN(c3nc4ccccc4c(=O)n3-c3ccc(Cl)cc3)CC2)c1C | · | · | – | – | · | ?
Cc1ccc(NC2(c3nnnn3-c3ccccc3C)CCCCC2)cc1 | · | · | – | · | · | ·
O=c1cc(-c2ccccc2)nc(N2CCN(Cc3ccccc3)CC2)[nH]1 | – | – | ? | 18µM | – | 21µM
O=[N+]([O-])c1cccc(/C=C/c2nc3nc4ccccc4nc3n2-c2cccc(C(F)(F)F)c2)c1 | · | · | – | · | · | ·
CCCCc1c(-c2ccccc2OC)ncn1CCc1ccccc1Cl | · | · | – | 7.3µM | · | 15µM
CC(C)NC(=O)NC1=C(C#N)C(C)(C)Cc2ccccc21 | · | · | – | · | · | ·
COc1ccccc1/C=C/C=C(\C#N)C(=O)NC(C)c1ccccc1 (stereo not given) | – | – | – | – | – | 21µM
O=C(CSc1nc2c([nH]c3ccccc32)c(=O)n1-c1ccc(F)cc1)NCc1ccccc1 | · | · | – | – | · | –
O=C(Nc1cccc(-c2ccc(N3CCOCC3)nn2)c1)Nc1ccccc1C(F)(F)F | · | · | – | · | · | ·
O=C(CCNS(=O)(=O)c1ccccc1)NCCCSc1ccccc1 | – | – | – | 7.3µM | – | 18µM
CN(C)c1ccc(/C=C2\C=Cc3ccccc32)c(Cl)c1 | · | · | · | ? | · | 12.6µM
CCc1nc2ccc(C(=O)NCc3ccccc3OC)cn2c1N(C=O)CCC(C)C | · | · | – | 23.1µM | · | 16.4µM
C/C(=N\NC(=O)c1c(Cl)c(C)nn1C)c1ccc(NC(=O)C2CCC2)cc1 | – | – | – | 0.65µM | – | 0.37µM
O=C(CSc1nc2nc[nH]c2c(=O)[nH]1)c1ccccc1 | · | · | – | · | · | ·
N=c1c(C(=O)NCCc2ccccc2)cc2c(=O)n3ccccc3nc2n1CCCN1CCOCC1 | – | – | – | – | – | 14.6µM
Cc1ccccc1C(=O)OCc1nc(N)c2ccccc2n1 | · | · | – | · | · | ·
O=C1CN(C(=O)Cc2ccc(F)cc2)C(c2ccccc2)c2cc(Cl)ccc2N1 (stereo not given) | · | · | – | 15µM | · | 18µM
COc1cc(/C=N/NC(=O)c2cc(-c3cccc(OC(C)C)c3)nc3ccccc23)ccc1O | · | · | – | ? | · | 2.1µM
CCn1ccc(C(=O)Nc2ncc(C)s2)n1 | ? | 11µM | ? | – | ? | –
CNC(=O)c1[nH]cnc1C(=O)N[C@@H](CCCCNC(=O)OC(C)(C)C)C(=O)OC(C)(C)C | – | – | – | ? | – | –
Oc1cc(NCCN2CCOCC2)cc2cccnc12 | · | · | – | · | ? | ·
CN(C)c1ccc(C=c2c3ccccc3n3c2cc(-c2ccc(Cl)cc2)[n+]3C)cc1 | · | · | 45µM | 4.1µM | · | 4.6µM
SMILES | VP16 counter | RORgamma inh | ALOX12 inh | DT40 TDP1 CPT | ELG1 DNA repair | DT40 TDP1 no CPT
Cc1sc(NC(=O)CN(CCc2ccccc2)C(=O)C2CC2)c(C(N)=O)c1C | – | – | – | ? | ? | ?
Cc1ccc2c(cnn2C(=O)CCCC(=O)NCc2ccc(Cl)cc2)c1 | – | – | – | 23.1µM | – | ?
O=C(NNC(=S)Nc1ccccc1)c1cccnc1 | · | · | – | – | ? | –
CCOc1ccccc1NC(=O)C1=C(C)NC(=S)NC1c1cccs1 (stereo not given) | 20µM | 6.3µM | – | ? | ? | ?
COc1ccccc1-c1cc2nc(-c3ccccc3)cc(N3CCN(C(=O)c4ccco4)CC3)n2n1 | · | · | ? | 12µM | · | 6.5µM
COc1ccc(-c2noc(C3CCCN(C(=O)CCc4ccccc4)C3)n2)cc1 (stereo not given) | – | ? | – | 18µM | ? | ?
CC(C)(C)c1ccc(OCCCC(=O)N2CCOCC2)cc1 | 11µM | ? | – | ? | ? | ?
Cc1nn2cc(-c3cccc(Cl)c3)cnc2c1Cl | – | – | – | 16µM | ? | 15µM
CCN(CCn1cccn1)Cc1cn[nH]c1-c1ccc(-c2ccccc2)cc1 | – | – | – | ? | ? | 23µM
CCOC(=O)c1c(CSc2ccc(C)cc2)oc2ccc(O)cc12 | ? | – | ? | ? | – | ?
Cc1nc(/C(N)=N/OC(=O)c2c(-c3ccccc3Cl)noc2C)cs1 | – | – | – | – | ? | ?
NC(=S)Nc1cc(Cl)ccc1Cl | ? | – | ? | 15µM | – | 13µM
CN(C)C(=O)COc1ccccc1C(=O)OCC(=O)Nc1ccc(Oc2ccc(Br)cc2)cc1 | · | · | · | ? | · | 11µM
C=CC[n+]1c(/C=C2\C=Cc3cc(C)ccc3N2CC)ccc2ccccc21 | 3.2µM | ? | – | 0.18µM | ? | 0.073µM
Cc1cccc2cc(CN(CCCO)C(=O)Nc3cccc(Cl)c3)c(=O)[nH]c12 | – | – | – | 23.1µM | 13µM | 20.6µM
COc1cccc(N2CCN(C(=O)c3ccc4c(c3)N(C)C3CCCCCN3C4=O)CC2)c1 (stereo not given) | · | · | – | · | · | ·
CCc1ccc(NC(=O)c2ccc3c(=O)n4c(nc3c2)CCCCC4)cc1 | – | – | – | ? | ? | ?
CS(=O)(=O)N1CCCCC1c1cc(C(=O)Nc2cccc(C#N)c2)no1 (stereo not given) | · | · | – | – | · | –
O=C1C(Cl)=C(NCCN2CCOCC2)C(=O)c2ncccc21 | 2.8µM | 4.5µM | ? | · | · | ·
COc1ccc(CNC(=O)c2ccc(CS(=O)(=O)c3ccc(Br)cc3)o2)cc1 | – | – | ? | 23µM | – | 23µM!
CCc1ccc(C2=CC(c3c(F)cccc3Cl)n3c(nc4ccccc43)N2)cc1 (stereo not given) | · | · | – | 18.4µM | · | 7.31µM
CC(C)C(=O)N1CCC(N2CC(OCC3CC3)C23CCCCC3)CC1 (stereo not given) | · | · | – | · | · | ·
CCc1sc(C(=O)OCC(=O)N2CCC(c3ccccc3)=N2)cc1C | · | · | – | · | · | ·
Cc1nc(Nc2nc(CCC(C)C)cc(=O)[nH]2)nc2ccccc12 | · | · | – | · | · | ·
O=C(NCC1CCCO1)c1ccc2c(c1)N(Cc1ccccc1)CCS2 (stereo not given) | – | – | – | ? | – | –
CC(=O)c1cccc(NC(=S)NC(=O)c2ccc(Cl)cc2)c1 | 8.9µM | 7.1µM | – | ? | ? | –
CNC(=S)N/N=C/c1c(C)cccc1Cl | 3.98µM | 2.24µM | ? | ? | ? | ?
Cc1ccc(S(=O)(=O)N2C[C@H]3[C@H]4C(=O)N(Cc5ccccc5)C(=O)[C@H]4CC(=O)[C@H]3[C@@H]2c2ccccc2Cl)cc1 | · | · | – | – | · | ?
CCC(=O)N(C1CCOCC1)C1CCN(Cc2ccc(C)cc2C)CC1 | · | · | – | · | · | ·
COc1cc(-c2nc(-c3cccc(C(F)(F)F)c3)no2)cc(OC)c1OC | – | – | – | ? | 23.1µM | ?
